About 83,000 compounds went through this panel and 20% of them were active in at least one assay; those are over-represented in the sample as a whole.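 96-well plates, one dose, 48 hours. Percent growth reported; active if below 10.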 A number with no mark means an inactive call. Active and inactive are the calls of the source.
Tests used:
Assay in all cases: NCI-60 one-dose screen, 48 h (100 = growth as untreated, 0 = no growth, -100 = all killed)
Conditions in all cases: 10 µM unless noted
SR leukemia = test system: SR leukemia
RPMI-8226 leukemia = test system: RPMI-8226 leukemia
OVCAR-8 ovarian = test system: OVCAR-8 ovarian
OVCAR-5 ovarian = test system: OVCAR-5 ovarian
OVCAR-4 ovarian = test system: OVCAR-4 ovarian
SK-OV-3 ovarian = test system: SK-OV-3 ovarian
OVCAR-3 ovarian = test system: OVCAR-3 ovarian
HS 578T breast = test system: HS 578T breast
NCI/ADR-RES ovarian = test system: NCI/ADR-RES ovarian
T-47D breast = test system: T-47D breast
BT-549 breast = test system: BT-549 breast
MDA-MB-435 melanoma = test system: MDA-MB-435 melanoma
SW-620 colon = test system: SW-620 colon
MCF7 breast = test system: MCF7 breast
HCT-116 colon = test system: HCT-116 colon
HCC-2998 colon = test system: HCC-2998 colon
KM12 colon = test system: KM12 colon
IGROV1 ovarian = test system: IGROV1 ovarian

SMILES	growth (SR leukemia)	growth (RPMI-8226 leukemia)	growth (OVCAR-8 ovarian)	growth (OVCAR-5 ovarian)	growth (OVCAR-4 ovarian)	growth (SK-OV-3 ovarian)	growth (OVCAR-3 ovarian)	growth (HS 578T breast)	growth (NCI/ADR-RES ovarian)	growth (T-47D breast)	growth (BT-549 breast)	growth (MDA-MB-435 melanoma)	growth (SW-620 colon)	growth (MCF7 breast)	growth (HCT-116 colon)	growth (HCC-2998 colon)	growth (KM12 colon)	growth (IGROV1 ovarian)
c1ccc2c(c1)CCCc1nnc3nc4ccccc4n3c1-2	20.5%	31.6%	38.5%	37.8%	17.9%	50.3%	23.6%	77.1%	24.6%	31.7%	62.9%	61.9%	53.7%	45.6%	17%	42.4%	55.8%	
CCOC(=O)c1cc(C(=O)c2cc(OC)c(OC)c(OC)c2)n2ccccc12	23.9%	23.2%	33.2%	71.5%	67.9%	22.3%	-5.59% (active)	40.1%	10.7%	47.5%	40%	-41.8% (active)	29.8%	23.7%	18.9%	39.4%	25.2%	
CCC1S/C(=N\N=C(\C)c2cc3cc(Cl)ccc3o2)N(c2ccccc2)C1=O (centres undefined)	85.1%	83.7%	126%	100%	107%	108%	75.5%	52.4%	90.8%	88.5%	119%	96.4%	90%	100%	84.2%	83.2%	91.6%	
COc1ccc(N2CCN(C(=O)c3sc4nc(C)c(Br)c(C)c4c3N)CC2)cc1	97.4%	98.5%	97.6%	90.5%	90.6%	90.1%	98.3%	92.8%	101%	79%	88.2%	98.7%	104%	81%	99%	97.1%	94%	
CN(C)CCN1C(=O)c2cccc3c(/C=C/CN4C(=O)c5cccc6cccc(c56)C4=O)ccc(c23)C1=O	-16.4% (active)	-31.4% (active)	-43.5% (active)	-69% (active)	-5.6% (active)	109%	114%	82.6%		97.6%	97%	89.3%	11.9%	-71.6% (active)	9.57% (active)		-79.4% (active)	89.4%
COc1ccc(CCN(CC(=O)N(CC(N)=O)C2CCC[C@@H]2OCc2ccccc2)C(=O)CN(C(=O)CN(CCc2ccc(Cl)cc2)C(=O)CN(C(=O)CN(C)Cc2ccccc2F)[C@H](C)C2CCCCC2)[C@H](C)C2CCCCC2)cc1OC (some centres undefined)	-37.1% (active)	-0.194% (active)	32.2%	49.2%	48.9%	38.4%	32.5%	64.3%	79.2%	27%	47.3%	26%	53.2%	14.1%	22.4%	0.406% (active)	20.2%	
C=C1C(=O)O[C@H]2[C@H]1CC/C(COC(=O)c1cc3cc(Cl)ccc3[nH]1)=C\CC[C@@]1(C)O[C@@H]21	-25.6% (active)	-29.9% (active)	-72.9% (active)	-69.9% (active)	-81.9% (active)	27.6%	-91.3% (active)	-22% (active)		-68.2% (active)	-47.4% (active)	-91.7% (active)	-53.1% (active)	-71.7% (active)	-70.4% (active)		-59.8% (active)	-82.7% (active)
CN1CCN(Cc2ccc(NC(=O)c3cncc(C#Cc4cnc5ccc(Cl)nn45)c3)cc2C(F)(F)F)CC1	-2.72% (active)	-25.6% (active)		-4.08% (active)	-4.08% (active)	12.3%	-5.42% (active)	-14.6% (active)	2.61% (active)	10.4%	-6.27% (active)	-10.4% (active)	-2.63% (active)	-2.36% (active)	-12.6% (active)		-0.151% (active)	1.12% (active)
CCCCCCCCCCCCCCCCCCOc1ccccc1CC(=O)NCC[N+]1(C)CCCCC1	26.3%	50.9%		30%	40.3%	77%	46.5%	61.8%	104%	75.3%	74.9%	60.5%	63.8%	53.3%	57.4%	32.2%	28.8%	-8.66% (active)
O=C(NNC(=O)c1nc2cc(F)ccc2n2cccc12)c1cnccn1	21.4%	41.3%	24.2%	68.3%	28.4%	42.1%	30%	67.8%		38.5%	66%	36.2%	26.4%	34.8%	32.4%	50.7%	28%	
COc1ccc(Oc2nc(Nc3ccc(N4CCOCC4)cc3)ncc2NC(=O)Nc2cc(OC)cc(OC)c2)cc1	50.7%	54.3%		60.9%	54.5%	57.4%	18.3%	36.2%	80.8%	48.8%	12.5%	6.76% (active)	19.6%	41.7%	-55.5% (active)	9.48% (active)	24%	37.8%
CCN1CCN(CC(=O)Nc2nc3ccc(NCc4ccc(F)cc4)cc3s2)CC1	80.2%	77.3%		94.8%	84%	105%	99.4%	92.9%	92.2%	86.8%	97.9%	93.4%	92.3%	92.1%	70.9%	110%	94.5%	103%
O=C(NNC(=O)c1ccc(NC(=O)c2ccccn2)cc1)Nc1ccc2ccccc2c1	126%	109%		121%	106%	115%	126%	111%	106%	106%	107%	110%	116%	96%	102%	121%	102%	109%
O=C(Cc1ccc(/C=C/C(=O)c2ncc[nH]2)cc1)Nc1cc(C(F)(F)F)cc(C(F)(F)F)c1	41.1%	-18% (active)		103%	100%	105%	59.3%	87.6%	102%	80.5%	99.7%	60.1%	53.5%	7.59% (active)	5.37% (active)	63%	38.5%	84.4%
COc1cc(OC)c(C(=O)C(CN(C)C)CN(C)C)cc1OC	-49.3% (active)	-18.1% (active)		110%	54.1%	85.1%	1.07% (active)	108%	94.3%	-17.6% (active)	74.5%	80.9%	-83.3% (active)	10.6%		110%	111%	109%
NC(=O)c1cccc([C@@H]2O[C@H](CO)[C@@H](O)[C@H]2O)c1	84%	-25.7% (active)		102%	-20.6% (active)	28.7%	70.6%	5.46% (active)	23.8%	85.7%	90.9%	106%	24%	61.8%	72.7%	93.9%	34.7%	110%
C=C(C)[C@@H]1CC[C@]2(C)[C@H](CC=C3[C@@H]4CC(C)(C)CC[C@]4(CO)CC[C@]32C)[C@@]1(C)CCCN	-52.1% (active)	-47.5% (active)		26%	-21.8% (active)	82.8%	-42% (active)	43.4%	49.1%	-26.5% (active)	64.6%	-84% (active)	-81.9% (active)	-41.4% (active)	-79.6% (active)	-76% (active)	-53.9% (active)	8.73% (active)

From PubChem BioAssay (NCI)
